According to PubChem BioAssay AID977607 (Broad Institute, 2014):
In all, about 1,500 compounds went through this assay and about 460 (31%) were called active. Roughly 1% stayed inconclusive and do not appear here.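 Rule for the calls: active = curve reaches 40% activation over neutral controls at an AC40 no higher than the top valid tested concentration; inconclusive = no clear call, values can overlap the other calls; inactive = signal moving opposite to the expected increase, and the rest.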 These entries were drawn from the full list. Measured potencies and affinities stand elsewhere.

Assay: activators of glucose-dependent insulin secretion, dose response, cell-based, INS-1E, Gaussia luciferase, luminescence, cherry-pick, set 2 (AID 977607);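 note: 0% = median of the plate neutral control wells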
Settings: INS-1E GLuc insulin secretion reporter, 2-3 h, hits give high values; at 35 µM, 100% = signal doubled over neutral wells unless noted

Max activation, inactive:
CCOc1nc(CC(C)C)c2c(c1C#N)CC(C)(C)OC2 -26.5%, O=C(NN(Cc1ccccc1)Cc1ccccc1)c1ccccc1 23.7% [at 1.2 µM, 100% = signal doubled over neutral wells], O=C(c1cc(-c2ccccc2)nc2ccccc12)N1CCCC1 -13.5% [at 11 µM, 100% = signal doubled over neutral wells], Cn1cc(C(=O)NCC(=O)Nc2ccccc2Br)cn1 -16.7% [at 0.135 µM, 100% = signal doubled over neutral wells], COc1cc2ccc(C(C)=O)cc2cc1OC 29.7% [at 0.0016 µM, 100% = signal doubled over neutral wells], COc1ccc(CC(=O)c2ccc(OC)c(OC)c2)cc1 18.3% [at 0.0016 µM, 100% = signal doubled over neutral wells], COc1ccc(C(C)=O)cc1CSCc1cc(C(C)=O)ccc1OC 10.8%, CC(C)c1ccc2oc(=O)cc(CN3CCCCC3)c2c1 -12.8%, Cc1cc2oc(=O)cc(CN3CCOCC3)c2c(C)c1Cl -12.4% [at 0.0016 µM, 100% = signal doubled over neutral wells], COc1ccc(-c2cc(C(F)(F)F)n3nc(C(=O)O)cc3n2)cc1OC 13.4%, Cc1ccccc1Cc1c(C)nc2c(C(=O)NCc3ccco3)cnn2c1C -44.9%, C[C@H]1[C@@H](c2ccccc2)Oc2c(Cl)cccc2S(=O)(=O)N1C -29.7% [at 11 µM, 100% = signal doubled over neutral wells], CCN1CCN(c2nnc(-c3ccccc3)c3ccccc23)CC1 13.4% [at 0.135 µM, 100% = signal doubled over neutral wells], COC(=O)Cn1cc(C#N)c2ccccc21 43% [at 0.42 µM, 100% = signal doubled over neutral wells], CN(C)C(=O)c1ccc(-c2ccc([C@@H]3[C@@H](CO)N4C(=O)CN(C(=O)C5CC5)C[C@@H]34)cc2)cc1 31.8% [at 0.046 µM, 100% = signal doubled over neutral wells], C/C=C1\COC(C(=O)NCc2ccccc2)(C(F)(F)F)C=C1C=C(C)C (configuration not stated) -29.1%, CN(c1ccc(F)cc1)S(=O)(=O)c1ccc(Cl)c(C(=O)NCC2CCCO2)c1 (configuration not stated) -19.1%, CN(C(=O)[C@H]1O[C@@H](n2cnc(C(N)=O)n2)[C@H](O)[C@@H]1O)c1ccccc1 -24.3% [at 1.2 µM, 100% = signal doubled over neutral wells], CN1CCSc2ccc(C(=O)Nc3cccc(F)c3)cc21 -34.2%, Cc1nc2c(c(N3CCOCC3)n1)OCC(=O)N2 52.8%, COc1cc(C2N(C)CCC3(OCCO3)C2(C)C)cc(OC)c1OC (configuration not stated) -12.6% [at 0.0016 µM, 100% = signal doubled over neutral wells], COc1ccc(-c2nnc3sc(-c4ccco4)nn23)cc1OC -14.1% [at 0.046 µM, 100% = signal doubled over neutral wells], CCSc1nnc2ccc(-c3cccs3)nn12 23.8%, CC/C(O)=C1\C(=O)CC(c2ccccc2)CC1=NC(C)C (configuration not stated) -12.6% [at 1.2 µM, 100% = signal doubled over neutral wells], CCN(CC)CCn1c(=N)n(CC(O)COc2ccccc2)c2ccccc21 (configuration not stated) -13.8% [at 3.8 µM, 100% = signal doubled over neutral wells], Cc1ccc(C(CC(=O)O)NC(=O)c2ccc(S(=O)(=O)N3CC(C)OC(C)C3)cc2)cc1 (configuration not stated) -15.8% [at 0.42 µM, 100% = signal doubled over neutral wells], CCOC1=C2[C@H](c3ccc(C)cc3)N(S(=O)(=O)c3ccc(C)cc3)C[C@H]2n2c(=O)n(-c3ccccc3)c(=O)n2C1 -23.2% [at 0.005 µM, 100% = signal doubled over neutral wells], CNc1nc(N)c(C(=O)C(C)(C)C)s1 27.9% [at 11 µM, 100% = signal doubled over neutral wells], CC1(C)Cc2c(c(-c3ccco3)nc3n[nH]c(N)c23)CO1 25% [at 0.135 µM, 100% = signal doubled over neutral wells], CN=C1c2ccccc2CN1c1cccc(C(=O)OC)c1 14.7%, O=S(=O)(c1ccc(NCCCO)nc1)N1CCOCC1 -14.1% [at 0.015 µM, 100% = signal doubled over neutral wells], COC(=O)c1c(C)oc(C)c1S(=O)(=O)Nc1ccc(C(C)C)cc1 -24.4%, Cc1ccc(-c2cnc3cccnn23)cc1F 39% [at 0.015 µM, 100% = signal doubled over neutral wells], COC(=O)c1ccc(Oc2ccc(C(F)(F)F)cn2)cc1 -19.1% [at 0.135 µM, 100% = signal doubled over neutral wells], Cc1nc2c(-c3ccc(F)cc3)cnn2c2c1CCC2 -15.5% [at 0.0016 µM, 100% = signal doubled over neutral wells], COC(=O)C[C@@H]1C=C[C@H](NC(=O)Cc2ccccn2)[C@@H](CO)O1 -17.5% [at 0.015 µM, 100% = signal doubled over neutral wells], COCCNC(=O)CCCn1c(=O)c2ccccc2n(Cc2ccccc2C#N)c1=O -20.3% [at 0.015 µM, 100% = signal doubled over neutral wells], CCc1c(C(=O)Nc2ccc(C)c(C)c2)[nH]c(C)c1C(C)=O -21.4% [at 11 µM, 100% = signal doubled over neutral wells], CCN(c1ccccc1)S(=O)(=O)c1ccc(OC)c(OC)c1 12.1%, COc1ccc(S(=O)(=O)N2CCC(C(=O)NCc3ccccn3)CC2)cc1OC 32.9% [at 3.8 µM, 100% = signal doubled over neutral wells], COc1ccc(N2CCN(S(=O)(=O)c3ccc(-c4cc(C)no4)s3)CC2)cc1 -17.8% [at 0.135 µM, 100% = signal doubled over neutral wells], COc1ccc(CN(C)C(=O)c2cc(-c3ccc(OC)c(OC)c3)nc3ccccc23)c(OC)c1 -23.5%, COc1ccc(-c2cc(C(=O)N(C)Cc3ccc(OC)c(OC)c3OC)c3ccccc3n2)cc1OC 13.2% [at 11 µM, 100% = signal doubled over neutral wells], c1cn2cc(-c3ccc(CN4CCOCC4)cc3)ccc2n1 -25.5% [at 3.8 µM, 100% = signal doubled over neutral wells], O=c1[nH]c2cc(Cl)ccc2n(CCNc2ncc(C(F)(F)F)cc2Cl)c1=O -28.9% [at 3.8 µM, 100% = signal doubled over neutral wells], COc1ccc(-c2cc3nc4ccccc4n3c(N)c2C#N)cc1 -29% [at 0.135 µM, 100% = signal doubled over neutral wells], O=C(O)c1ccc(-c2nc(-c3ccccc3)c(-c3cccs3)[nH]2)cc1 6.45% [at 1.2 µM, 100% = signal doubled over neutral wells], COc1ccc(-c2ocnc2C(=O)Nc2ccc(N3CCOCC3)cc2N2CCOCC2)cc1OC -29.2%, COc1ccc(C2CC(c3ccc(OC)c(OC)c3)=NN2C(=O)c2ccccc2)cc1 (configuration not stated) -8.01% [at 0.0016 µM, 100% = signal doubled over neutral wells], O=c1c2ccccc2c(-c2ccccc2)nn1-c1ccccn1 -14.4%, COc1ccccc1Cn1c(=O)oc2ccccc21 -27.7% [at 0.005 µM, 100% = signal doubled over neutral wells], COc1ccc(CNC(=O)C2Cc3c(-c4cccc(F)c4)ccnc3O2)cc1OC (configuration not stated) -18.6% [at 0.015 µM, 100% = signal doubled over neutral wells], COc1cc2c3nnc(-c4ccccc4)c-3cn(Cc3ccccc3F)c2cc1OC -22.1% [at 0.135 µM, 100% = signal doubled over neutral wells], FC(F)(F)c1ccc(Cl)c(-n2c(Cc3cccs3)n[nH]c2=S)c1 -14.3% [at 0.005 µM, 100% = signal doubled over neutral wells], COc1ccc(/C=C2/SC(=O)N(NS(=O)(=O)c3ccccc3)C2=S)cc1OC -21.6% [at 0.015 µM, 100% = signal doubled over neutral wells], CC1(C)CCCC(C)(C)N1CC(O)COCCOc1ccc(Br)cc1 (configuration not stated) -12.4%, CCS(=O)(=O)c1nc(S(=O)(=O)c2ccc(C)cc2)c(N2CCC(O)CC2)s1 -18.3% [at 0.42 µM, 100% = signal doubled over neutral wells]
